For 107 compounds, B-score results are on record in PubChem BioAssay AID2642 (Johns Hopkins Ion Channel Center, 2010).

Structures are written as SMILES. The campaign covered roughly 310,000 compounds. About 3,900 (1.3%) were called active. This is one part of a sample in which actives are shown more often than they occur.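 How the source made its calls: active means compounds whose thallium flux B-score, printed positive for inhibition, exceeds three library SD while starting fluorescence stays within three; inactive means the rest.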

In this experiment the target is Potassium voltage-gated channel subfamily KQT member 1 (Homo sapiens) (UniProt P51787). Description: inhibitors of human KCNQ1 channel, primary screen, cell-based, thallium flux, high-throughput (AID 2642).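 Further: channel opened by potassium depolarization with thallium stimulus after 20 min compound exposure.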 The following applies: CHO-K1 KCNQ1, FluxOR thallium flux fluorescence, at 10 µM; active compounds read high.
Potassium voltage-gated channel subfamily KQT member 1 (Homo sapiens), sequence (P51787 whole entry, looked up): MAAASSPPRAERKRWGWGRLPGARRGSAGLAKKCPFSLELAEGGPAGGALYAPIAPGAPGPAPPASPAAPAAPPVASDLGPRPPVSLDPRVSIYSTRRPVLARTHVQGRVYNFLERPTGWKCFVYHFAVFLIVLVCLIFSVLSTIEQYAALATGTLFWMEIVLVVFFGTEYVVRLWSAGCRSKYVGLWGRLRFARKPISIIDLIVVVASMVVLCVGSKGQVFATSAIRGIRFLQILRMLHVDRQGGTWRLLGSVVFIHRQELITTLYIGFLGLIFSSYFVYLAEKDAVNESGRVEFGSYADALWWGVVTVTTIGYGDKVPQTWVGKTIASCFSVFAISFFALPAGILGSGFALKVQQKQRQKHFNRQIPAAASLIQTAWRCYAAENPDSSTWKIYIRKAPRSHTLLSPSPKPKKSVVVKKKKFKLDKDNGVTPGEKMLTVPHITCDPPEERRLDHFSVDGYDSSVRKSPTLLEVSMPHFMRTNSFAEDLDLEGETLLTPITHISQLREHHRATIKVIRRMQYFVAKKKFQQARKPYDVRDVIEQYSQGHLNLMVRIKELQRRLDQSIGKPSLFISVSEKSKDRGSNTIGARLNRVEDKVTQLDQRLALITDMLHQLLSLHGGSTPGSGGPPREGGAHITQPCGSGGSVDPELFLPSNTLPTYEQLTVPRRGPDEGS
Turning to `C=C(C)CNC(=O)c1ccc(OC2CCN(C(=O)COC)CC2)cc1`, the B-score result was “inactive”.

Turning to `COCCn1c(SCC(=O)Nc2cc(OC)ccc2OC)nc2c(c1=O)SC(C)C2` (configuration not stated), the B-score result is “inactive”.

With `O=C(O)c1ccc(OCC2CCCO2)cc1` (configuration not stated), the B-score entry is “inactive”.

Turning to `Cc1ccc2nc(Nc3ccccc3)cc(C)c2c1`, the B-score result is “inactive”.

As to `CC(C)(C)c1ccc(/C=C/C(=O)NC2CCS(=O)(=O)C2)cc1` (configuration not stated), the B-score entry was “inactive”.

For `O=C1CCCN1CCCNC(=S)Nc1ccc(F)c(Cl)c1`, the B-score was 7 (active).

`COc1ccc(Cl)cc1NC(=O)NCC1CCN(Cc2ccccc2F)CC1`: the B-score result is “inactive”.

Consider `Cc1cc(-c2csc(N)n2)c(C)n1Cc1ccccc1`, for which the B-score entry is “inactive”.

For `COc1cccc(NC(=O)CN(C)C(=O)CSCc2nc3scc(-c4cccs4)c3c(=O)[nH]2)c1`, the B-score result is “inactive”.

In the case of `COc1cccc(NC(=O)CN(C)C(C)C(=O)Nc2ccc(C#N)cc2)c1` (configuration not stated), the B-score result is “inactive”.

With `NC(=O)[C@H]1CC2(CC(c3cccc(NC(=O)[C@H]4CCC(=O)N4)c3)=NO2)CN1C(=O)c1ccccc1C(=O)c1ccccc1` (some centres not stated), the B-score entry was “inactive”.

In the case of `Cc1ccc(CS(=O)Cc2ccc(C(=O)N3CCOCC3)o2)cc1` (configuration not stated), the B-score entry is “inactive”.

Turning to `CC(=N\NC(=O)c1cc(Br)ccc1O)/C(=N/O)C(=O)Nc1ccccc1`, the B-score is 9 (active).

`COC(=O)c1ccc(NCC(=O)c2ccccc2)cc1`: the B-score entry is “inactive”.

Regarding `CCCc1nn2c(=O)cc(CSCC(=O)Nc3cccc(C)c3)nc2s1`, the B-score entry is “inactive”.

For `Cc1ccc(NC(=O)COc2ccc(-n3ccnc3)cc2)cc1Cl`, the B-score entry is “inactive”.

Regarding `Cc1cc(C)nc(S/C=C/C(=O)c2ccccc2)n1`, the B-score entry is “inactive”.

Take `CCOc1ccc(-c2cc(C(=O)N/N=C/c3ccc(O)cc3)c3ccccc3n2)cc1`: the B-score entry was “inactive”.

For the compound `CCC/C=C(\CCC)C(NC(=O)Cc1ccccc1)c1ccc(C(=O)OC)cc1` (configuration not stated), the B-score entry was “inactive”.

As for `CCCc1cc(=O)[nH]c(SCC(=O)Nc2sc3c(c2C#N)CCCC3)n1`, the B-score entry was “inactive”.

As to `COc1ccc(CCNC(=O)C(=O)NCC2OCCN2S(=O)(=O)c2ccc(OC)c(C)c2)cc1` (configuration not stated), the B-score entry is “inactive”.

As for `CCCOc1ccc(C(=O)CCC(=O)OC(C)C(=O)Nc2ccc(NC(C)=O)cc2)cc1` (configuration not stated), the B-score entry was “inactive”.

On to `CNS(=O)(=O)c1ccc(N2CCCC2=O)c([N+](=O)[O-])c1`, for which the B-score entry is “inactive”.

Take `CSc1ccccc1C(=O)NCc1ccccc1`: the B-score entry is “inactive”.

For `O=C(CCN1C(=O)c2ccccc2C1=O)Nc1ccncc1`, the B-score result was “inactive”.

`CSc1ccc(S(=O)(=O)N2CCC(C(=O)NCc3ccncc3)CC2)cc1`: the B-score entry was “inactive”.

As to `COCn1c(C(O)c2ccccc2)cc2ccccc21` (configuration not stated), the B-score result was “inactive”.

Take `COc1cc(/C=C2\CCCc3c2nc2ccccc2c3C(=O)O)cc(Cl)c1O`: the B-score result is “inactive”.

In the case of `Cc1c(CN2CC[C@@H](N3CCN(c4ccccn4)CC3)[C@H](O)C2)[nH]c2ccc(F)cc12`, the B-score entry is “inactive”.

Turning to `O=C(NNC(=S)NC(=O)c1cn(-c2ccccc2)nc1-c1ccccc1)c1ccncc1`, the B-score was 6 (active).

As to `CCOC(=O)c1[nH]ncc1CN1CCCC(C(=O)c2ccc(OC)cc2C)C1` (configuration not stated), the B-score entry is “inactive”.

As for `COC(=O)c1c(NC(=O)COC(=O)[C@@H](NS(=O)(=O)c2ccccc2)C(C)C)sc2c1CCC2`, the B-score result is “inactive”.

Consider `Cc1cccc(NC(=O)c2cc([N+](=O)[O-])ccc2N2CCN(C)CC2)c1`, for which the B-score entry was “inactive”.

Regarding `COc1ccc(NC(=O)COc2ccc(C(=O)c3ccc(F)cc3)cc2)cc1S(N)(=O)=O`, the B-score result is “inactive”.

Turning to `CCOC(=O)c1ccc(NC(=O)c2cccnc2)cc1`, the B-score entry was “inactive”.

Turning to `CCOC(=O)c1c(NC(=O)CSc2cn(CC)c3ccccc23)sc2c1CCC2`, the B-score result is “inactive”.

Turning to `CCCCN(C)CCCNC(=O)c1cc(-c2cccs2)nc2ccccc12`, the B-score result was “inactive”.

Consider `COc1ccc(S(=O)(=O)NCCc2c[nH]c3ccccc23)cc1OC`, for which the B-score result is “inactive”.

On to `C=CCOC(=O)C1=C(C)OC(N)=C(C#N)C1c1ccc(F)cc1` (configuration not stated), for which the B-score result was “inactive”.

Regarding `CC(=O)c1cc2c(cc1NC(=O)Cn1nc(-c3ccc(F)cc3)ccc1=O)OCO2`, the B-score entry was “inactive”.

As to `O=C(COC(=O)c1cc2c(s1)CCCC2)NCc1ccccc1Cl`, the B-score entry was “inactive”.

In the case of `CC(=O)c1ccc(-c2ccc(Cn3c(C)nc4cc(N)c(C)nc43)cc2)cc1`, the B-score entry is “inactive”.

In the case of `Cc1cc(/C=C2/SC(=O)N(CC(=O)N3CCCC3)C2=O)ccc1N1CCOCC1`, the B-score result was “inactive”.

With `CN1C2CCC1/C(=C\c1ccccc1Cl)C(=O)/C2=C\c1ccccc1Cl`, the B-score is 10 (active).

Regarding `c1ccc(C2=Nc3cccc4cccc(c34)N2)cc1`, the B-score entry is “inactive”.

On to `Oc1ccccc1N1CCN(c2ncnc3sc(-c4ccccc4)cc23)CC1`, for which the B-score result was “inactive”.

As to `Cc1cc(=O)oc2cc(OCC(=O)N3CCN(c4ccc(F)cc4)CC3)c(Cl)cc12`, the B-score entry was “inactive”.

With `COc1ccccc1C(=O)NC(CCSC)C(=O)N1CCN(C/C=C/c2ccccc2)CC1` (configuration not stated), the B-score result is “inactive”.

`Cn1nc(-c2ccccc2)c(CSc2cccc(Cl)c2)c1Cl`: the B-score is 6 (active).

For the compound `O=[N+]([O-])/C(N=Nc1ccccc1)=N\Nc1ccccc1`, the B-score entry is “inactive”.

As for `CCNC(=O)c1ccc(OCC(=O)Nc2ccc(F)cc2)c(OC)c1`, the B-score was 6 (active).

With `O=C(c1ccncc1)N1CCN(S(=O)(=O)c2cccc([N+](=O)[O-])c2)CC1`, the B-score result is “inactive”.

Turning to `Cc1ccccc1NC(=O)c1cc(S(=O)(=O)Nc2cccc(C(=O)O)c2)ccc1Cl`, the B-score entry is “inactive”.

For the compound `CN1C(=O)c2cccc3c(N)ccc(c23)C1=O`, the B-score result is “inactive”.

As for `COc1ccc(-c2oc(/N=C/N3CCCC3)c(C#N)c2-c2ccc(OC)cc2)cc1`, the B-score result is “inactive”.

Turning to `Cc1nc([N+](=O)[O-])nn1C12CC3CC(CC(Br)(C3)C1)C2`, the B-score result is “inactive”.

On to `Cc1ccccc1CCNC(=O)C1CCC(=O)N(Cc2ccc(Cl)cc2)C1` (configuration not stated), for which the B-score entry was “inactive”.

Consider `Cc1cc(C(=O)CCC(=O)NNC(=O)c2ccccc2O)c(C)s1`, for which the B-score was 6 (active).

For `Cc1ccc(CNC(=O)CSc2nnc3c(n2)[nH]c2ccc(F)cc23)cc1`, the B-score result was “inactive”.

In the case of `Cc1ccc(OCCCCN2CCCCC2)c(Br)c1`, the B-score result was “inactive”.

In the case of `N#Cc1c(Cl)nc(-c2cccnc2)nc1-c1ccccc1`, the B-score result was “inactive”.

For the compound `CC1(C(=O)O)CCC(C(=O)Nc2ccc(Cl)c(Cl)c2)C1(C)C` (configuration not stated), the B-score result was “inactive”.

Consider `CC(C(=O)NC1CCCC1)N(c1ccc(Oc2ccccc2)cc1)S(C)(=O)=O` (configuration not stated), for which the B-score result was “inactive”.

As to `CC(C)[C@H](NC(=O)N1CCn2c1nc1ccccc12)C(=O)NCc1ccc2c(c1)OCO2`, the B-score entry is “inactive”.

Take `COc1ccc(CC(=O)N/N=C/c2cc([N+](=O)[O-])cc(Br)c2O)cc1`: the B-score result was “inactive”.

Take `Cc1cccc(-c2nc3ccc(C(=O)NCCN4CCN(C)CC4)cc3nc2-c2cccc(C)c2)c1`: the B-score was 7 (active).

Consider `COc1ccc(Nc2ncnc3sc(-c4ccccc4)cc23)c(OC)c1`, for which the B-score is 7 (active).

With `COc1cccc(NC(=O)CCNS(=O)(=O)c2ccc3c(c2)oc(=O)n3C)c1`, the B-score result is “inactive”.

For `COc1ccc(Cl)cc1NC(=O)NC(C)C(C)(C)C` (configuration not stated), the B-score entry was “inactive”.

In the case of `CN(C)/C=C(/C(=O)c1ccc(F)cc1)S(=O)(=O)c1ccc(F)cc1`, the B-score result was “inactive”.

`CCC1C=C(c2ccccc2)C=CN=C1N(CC)CC` (configuration not stated): the B-score entry is “inactive”.

As to `CCC1=Nc2cc(C(=O)NCCN3CCCC3)ccc2Sc2ccc(C)cc21`, the B-score result is “inactive”.

Turning to `Cc1ccccc1OCC(=O)Nc1ccc(S(=O)(=O)N2CCOCC2)cc1`, the B-score entry is “inactive”.

For `O=C(Nc1nnc(S(=O)(=O)N2CCCCCC2)s1)c1cccc(Br)c1`, the B-score was 7 (active).

For `O=C(NCCc1ccccc1)c1ccc2c(c1)N(Cc1ccccc1)CCS2`, the B-score was 10 (active).

As for `Cc1ccc(N2CCN(S(=O)(=O)c3ccc(F)cc3)CC2)c(C)c1`, the B-score was 7 (active).

Turning to `S=C(NN=C1CCN(Cc2ccccc2)CC1)NC1CCCCC1`, the B-score entry was “inactive”.

Regarding `CN(Cc1ccccc1)C(=O)COC(=O)c1ccccc1Nc1ccccc1`, the B-score entry is “inactive”.

Take `COc1ccc(S(=O)(=O)/N=C2\C=C(NS(=O)(=O)c3ccccc3)C(=O)c3ccccc32)cc1`: the B-score is 6 (active).

For `CCC(C)(C(=O)NC1CCCCC1)N(C)C(=O)c1ccc2c(c1)OCO2` (configuration not stated), the B-score result was “inactive”.

`CCOC(=O)c1cnc(COc2ccccc2Cl)[nH]c1=O`: the B-score result is “inactive”.

`Cc1nc2ccc(C(=O)N3CCN(c4ccccc4)CC3)cc2s1`: the B-score result is “inactive”.

`COc1cc(NC(=O)c2ccccc2NS(=O)(=O)c2ccc(Cl)s2)cc(OC)c1`: the B-score is 8 (active).

Turning to `COc1ccccc1N1CCN(c2ncnc3sc(C)c(-c4ccccc4)c23)CC1`, the B-score is 9 (active).

For the compound `CC(NCC(=O)Nc1cc(Cl)cc(Cl)c1)c1ccccc1` (configuration not stated), the B-score result is “inactive”.

`COC(=O)c1sc(N2CCN(Cc3ccccc3)CC2)nc1N`: the B-score result is “inactive”.

For `COc1ccc(CCNc2ncnc3c2nnn3Cc2ccccc2)cc1`, the B-score entry was “inactive”.

In the case of `CSc1ccccc1NC(=O)c1cc(C2CC2)on1`, the B-score entry was “inactive”.

In the case of `N#CC1=C(SCc2ccc(C#N)cc2)N=C(N)C(c2nc(-c3ccccc3)cs2)C12CCCCC2` (configuration not stated), the B-score is 6 (active).

For `CN(C)CCCN(C(=O)c1ccc(S(=O)(=O)N2CCCc3ccccc32)cc1)c1nc2ccc(F)cc2s1`, the B-score result is “inactive”.

As to `Cc1cc(Cl)ccc1NC(=S)NCCCN1CCCC1=O`, the B-score entry was “inactive”.

As for `CC(C)CCN(C(=O)c1csnn1)C(C(=O)NC1CCCC1)c1ccccc1` (configuration not stated), the B-score entry was “inactive”.

Consider `Brc1ccccc1/C=N/Nc1nc2ccccc2o1`, for which the B-score result was “inactive”.

For `COc1ccccc1CNC(=O)C1Cc2ccccc2C(=O)O1` (configuration not stated), the B-score result is “inactive”.

For the compound `CN(c1ccc(OCC(=O)O)cc1)S(=O)(=O)c1ccc2ccccc2c1`, the B-score result was “inactive”.

As for `COc1cccc(NC(C)=[N+](C)CCNS(=O)(=O)c2ccc(Cl)cc2)c1`, the B-score is 6 (active).

With `CCCCCCCCCCOC(=O)Cn1c(COc2cccc(OC)c2)[n+](C)c2ccccc21`, the B-score was 8 (active).

For the compound `Cc1nc(-c2ccc(F)cc2)c(CC(=O)Nc2cccc(S(=O)(=O)N3CCOCC3)c2)s1`, the B-score entry is “inactive”.

`COc1ccc(C(CNC(=O)c2cccc(S(=O)(=O)Nc3ccccc3Cl)c2)N2CCOCC2)cc1` (configuration not stated): the B-score result is “inactive”.

Regarding `Cc1nnc(-c2ccc(Oc3ccc(C)c(C)c3)c([N+](=O)[O-])c2)o1`, the B-score result is “inactive”.

As for `COc1ccc(OC)c2[nH]c(=O)c(CCNC(=O)C(=O)c3c[nH]c4ccccc34)cc12`, the B-score result was “inactive”.

Regarding `COc1ccc(-c2cc(C(F)(F)F)nc(NCc3cccnc3)n2)cc1`, the B-score result was “inactive”.

On to `O=C(c1c(F)cccc1Cl)N1CCN(c2ccccn2)CC1`, for which the B-score entry was “inactive”.

Turning to `NC(=O)c1ncc(C(F)(F)F)cc1Oc1ccc(F)cc1`, the B-score entry was “inactive”.

For `Cc1cccc(CSc2ccc(-c3cccs3)nn2)c1`, the B-score is 7 (active).

Consider `Cc1ccccc1C(=O)OC1OC(=O)C(Cl)=C1Nc1ccccc1` (configuration not stated), for which the B-score was 11 (active).

As to `Cc1ccc(-c2nn(-c3ccccc3)cc2/C=N/NC(=O)c2ccc3c(c2)OCO3)cc1`, the B-score was 6 (active).
